40 compounds from PubChem BioAssay (EPA / NIEHS) can be followed below.

Results filed as inconclusive are left out. Calls of active or inactive are those of the source. The calls were made as follows: active = hit-call score of the fitted dose curve at least 0.9, where 1 is the maximum; inconclusive = response in the unintended direction; inactive = score below 0.9.

Read-out in the test: glucuronosyltransferase (UGT1A1), UGT1A1 (gene 54658)
In words: CLD_UGT1A1_6hr: CellzDirect (CLD) Gene Expression Assay for glucuronosyltransferase (UGT1A1) at 6 hours (AID 2283672). The method, then:
CLD_6hr is a cell-based, multiplexed-readout assay that uses hepatocyte, a human liver primary cell, with measurements taken at 6 hours after chemical dosing in a 96-well plate.CLD_UGT1A1_6hr is one of 16 assay component(s) measured or calculated from the CLD_6hr assay. It is designed to make measurements of mRNA induction, a form of inducible reporter, as detected with chemiluminescence signals by Quantitative Nuclease Protection Assay (qNPA) technology.Data from the assay component CLD_UGT1A1_6hr was analyzed at the endpoint, CLD_UGT1A1_6hr, in the positive analysis fitting direction relative to DMSO as the negative control and baseline of activity. Using a type of inducible reporter, gain-of-signal activity can be used to understand changes in the reporter gene as they relate to the gene UGT1A1. Furthermore, this assay endpoint can be referred to as a primary readout. To generalize the intended target to other relatable targets, this assay endpoint is annotated to the transferase intended target family, where subfamily is glucuronosyltransferase.
Human hepatocyte cultures were treated daily for two consecutive days with fresh dosing solutions containing appropriate concentrations of the 320 ToxCast chemicals (chemical identities were blinded to CellzDirect and other ToxCast collaborators), vehicle control (0.2% DMSO), and positive control inducers as summarized in Table 1. Due to the large number of treatment groups and chemicals examined, the ToxCast chemicals were divided into two groups (spanning two independent cultures of hepatocytes from separate donor preparations (Hu778: ToxCast plates 1 and 2; Hu776: ToxCast plates 3 and 4). Each preparation of human hepatocyte cultures was treated with respective vehicle control, medium only control, set of six positive controls/reference chemicals for the five hepatic receptor pathways, and a subset of eight of the ToxCast chemicals (indoxacarb, pyrithiobac-sodium, norflurazon, cyhalofop-butyl, methomyl, thiram, acetochlor, and propiconazole). These replicate data, coupled with internal replicates designed within the blinded ToxCast chemical library, provided additional data to evaluate interindividual differences between hepatocyte preparations and their potential impact on chemical profiles.Cell morphology and integrity were evaluated using phase-contrast microscopy as an indicator of hepatocyte cell health (Tyson & Green, 1987). Cultures for each treatment group (i.e., media, vehicle [0.2% DMSO], positive control inducers [multiple concentrations], and the ToxCast chemicals [multiple concentrations]) were observed and cell morphology was assessed relative to vehicle control cultures at each harvest time point (0, 6, 24, or 48 h). […] Images were evaluated at the conclusion of the study to assess changes in cell integrity and account for the effects of chemical exposure on uncharacteristic changes in concentration-dependent gene expression profiles. The results from these determinations of apparent cytotoxicity were annotated (yes/no) alongside the corresponding qNPA data for reference.At the conclusion of each treatment period, hepatocyte cultures (96-well) were washed with 1 volume of HBSS, lysed by addition of 25 ul ArrayPlate lysis buffer (HTG, Tucson, AZ), and 70 ul/well of Denaturation Oil, denatured by incubation at 95C for 10 min, and frozen at approximately -70C until analysis by nuclease protection assay (qNPA) (Roberts et al., 2007). For qNPA analysis, cell lysates were thawed at 50C for approximately 30 min, qNPA probes were added, and samples were incubated at 95C for 10 min to begin the detection process by denaturing the target RNA, dissociating the duplexes and secondary structure hybridization. At the conclusion of the hybridization period, S1 nuclease reagent was added to each sample to digest all nonprotected nucleotides at 50C for 60-90 min. […]
Consider `CCOc1nc(NC)nc(NC(=O)NS(=O)(=O)c2ccccc2C(=O)OC)n1`, for which the outcome was inactive.
Take `CC(C)OC(=O)Nc1cccc(Cl)c1`: the call was inactive.
Turning to `COP(=O)(OC)OC=C(Cl)Cl`, the call was inactive.
On to `CCS(=O)(=O)c1cccnc1S(=O)(=O)NC(=O)Nc1nc(OC)cc(OC)n1`, for which the outcome was inactive.
The value for `Oc1ccc(Cl)cc1Cc1ccccc1` was “inactive”; that for `CCN(CC)C(=O)SCc1ccc(Cl)cc1` was “inactive”.
The value for `CCOC1Oc2ccc(OS(C)(=O)=O)cc2C1(C)C` (stereo not given) was “inactive”.
With `CC1(C)C(C=C(Cl)Cl)C1C(=O)OC(C#N)c1ccc(F)c(Oc2ccccc2)c1` (stereo not given), the outcome was inactive.
Then `COc1nn(CSP(=S)(OC)OC)c(=O)s1`, with “inactive”; and `CNC(=O)/C=C(\C)OP(=O)(OC)OC`, with “inactive”; and `O=C(O)C(F)(F)C(F)(F)C(F)(F)C(F)(F)C(F)(F)C(F)(F)C(F)(F)F`, with “inactive”.
Take `Cc1cc(C)nc(NC(=O)NS(=O)(=O)c2ccccc2C(=O)OC2COC2)n1`: the compound was classed as inactive.
As for `N#CN`, the outcome was inactive.
The value for `Cc1[nH]c(=O)n(C(C)(C)C)c(=O)c1Cl` was “inactive”; that for `COC(=O)c1ccccc1CS(=O)(=O)NC(=O)Nc1nc(OC)cc(OC)n1` was “inactive”.
For the compound `CCc1ccc(C(=O)NN(C(=O)c2cc(C)cc(C)c2)C(C)(C)C)cc1`, the outcome was inactive.
The value for `C[C@H]1[C@H](c2ccc(Cl)cc2)SC(=O)N1C(=O)NC1CCCCC1` was “inactive”.
Then `CCCN(CCOc1c(Cl)cc(Cl)cc1Cl)C(=O)n1ccnc1`, with “inactive”; and `O=[N+]([O-])/N=C1\NCCN1Cc1ccc(Cl)nc1`, with “inactive”; and `O=S1OCC2C(CO1)C1(Cl)C(Cl)=C(Cl)C2(Cl)C1(Cl)Cl` (stereo not given), with “inactive”.
Take `CCC(C)(NC(=O)c1cc(Cl)c(C)c(Cl)c1)C(=O)CCl` (stereo not given): the compound was called inactive.
`COP(=S)(OC)Oc1ccc(SC)c(C)c1`: the outcome was inactive.
In the case of `CC(C)N(C(=O)COc1nnc(C(F)(F)F)s1)c1ccc(F)cc1`, the compound was classed as inactive.
The value for `CCC(C)Nc1c([N+](=O)[O-])cc(C(C)(C)C)cc1[N+](=O)[O-]` (stereo not given) was “inactive”; that for `O=C(Nc1ccccc1)Nc1cnns1` was “inactive”.
For `CC(C)(C)C(O)C(Oc1ccc(Cl)cc1)n1cncn1` (stereo not given), the outcome was inactive.
As to `COC(=O)c1ccccc1S(=O)(=O)NC(=O)N(C)c1nc(C)nc(OC)n1`, the compound was classed as inactive.
`O=C(O)CCCOc1ccc(Cl)cc1Cl`: the outcome was inactive.
Take `O=C(O)COc1ccc(Cl)cc1Cl`: the result was inactive.
Regarding `CNC(=O)Oc1cccc(N=CN(C)C)c1`, the outcome was inactive.
Then `COP(=S)(OC)Oc1ccc([N+](=O)[O-])cc1`, with “inactive”; and `O=C(NC(=O)c1c(F)cccc1F)Nc1ccc(OC(F)(F)C(F)OC(F)(F)F)c(Cl)c1` (stereo not given), with “inactive”.
On to `O=[N+]([O-])c1c(Cl)c(Cl)c(Cl)c(Cl)c1Cl`, for which the compound was classed as inactive.
With `CN1CSC(=S)N(C)C1`, the result was inactive.
For the compound `Clc1ccccc1-c1nnc(-c2ccccc2Cl)nn1`, the outcome was inactive.
The value for `CC(C)(C)C(O)/C(=C\c1ccc(Cl)cc1Cl)n1cncn1` (stereo not given) was “inactive”.
Then `O=S(=O)(O)C(F)(F)C(F)(F)C(F)(F)C(F)(F)C(F)(F)C(F)(F)C(F)(F)C(F)(F)F`, with “inactive”.
For `ClC1C(Cl)C(Cl)C(Cl)C(Cl)C1Cl` (stereo not given), the result was inactive.
`CCCN(CCC)c1c([N+](=O)[O-])cc(C(F)(F)F)cc1[N+](=O)[O-]`: the call was inactive.
As to `CCOCN(C(=O)CCl)c1c(C)cccc1CC`, the outcome was inactive.
